This passage reports growth results from PubChem BioAssay (NCI).

Test systems include DU-145 prostate; K-562 leukemia; MALME-3M melanoma; MDA-MB-231 breast; SF-268 CNS; SF-295 CNS; SF-539 CNS; UACC-257 melanoma; M14 melanoma; RXF 393 renal.
Test in all cases: NCI-60 one-dose screen, 48 h (100 = growth as untreated, 0 = no growth, -100 = all killed)
Common to all, as to details: 10 µM unless noted

Each structure is given as a SMILES string. Compounds without any hit were thinned out: in the full panel of roughly 83,000, 20% have a hit.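 96-well plates, one dose, 48 hours. Percent growth reported; active if below 10.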 Unmarked numbers belong to inactive results. Calls of active or inactive are those of the source.

Consider `CC1(C)N=C(N)N=C(N)N1c1ccc(CCCCc2ccc(Cl)c(S(=O)(=O)F)c2)c(Cl)c1`, for which the growth with DU-145 prostate is 35.3%; in the assay with K-562 leukemia, 9.3% (active); with MALME-3M melanoma, 17.4%; in the assay with MDA-MB-231 breast, 52.6%; in the assay on SF-268 CNS, 18.7%; with SF-295 CNS, 18.7%. The growth in the assay with SF-539 CNS is 14%; in the assay with UACC-257 melanoma, 18.3%; in the assay with M14 melanoma it was 20.7%.

On to `COc1ccc(/C=C\c2cc(OC)c(OC)c(OC)c2)cc1OCC(=O)Nc1nc2ccc(C(F)(F)F)cc2s1`, for which the growth in the assay with DU-145 prostate was 0.679% (active); in the assay on K-562 leukemia, 16%; in the assay on MALME-3M melanoma, 43.8%; in the assay on MDA-MB-231 breast, 12.8%; in the assay on RXF 393 renal, -4.84% (active); in the assay on SF-268 CNS it was 43%. Moreover, the growth is -18.6% (active) with SF-539 CNS, 50% in the assay on UACC-257 melanoma and 22.3% with M14 melanoma.

Consider `O=C1CCC2(O)[C@@H]3Cc4ccc(O)c5c4[C@]2(CCN3Cc2ccoc2)C1O5` (some centres undefined), for which the growth was 106% in the assay with DU-145 prostate; 93.9% in the assay with K-562 leukemia; 96.7% with MALME-3M melanoma; 106% with MDA-MB-231 breast; 116% in the assay on RXF 393 renal; 108% with SF-268 CNS. For the same compound, the growth in the assay on SF-539 CNS was 97.8%; in the assay with UACC-257 melanoma, 103%; in the assay with M14 melanoma, 100%.

For the compound `CCC1(C(C)C)C(=O)NC(=S)NC1=O`, the growth was 115% in the assay with DU-145 prostate; 107% in the assay on K-562 leukemia; 111% in the assay on MALME-3M melanoma; 114% with MDA-MB-231 breast; 94.8% in the assay with RXF 393 renal; 96.1% with SF-268 CNS. Besides, the growth in the assay on SF-539 CNS was 94.3%; with UACC-257 melanoma, 92.2%; in the assay on M14 melanoma, 106%.

With `COC1=CC(=O)O[C@@H](/C=C/c2ccc3c(c2)OCO3)C1`, the growth in the assay with DU-145 prostate is 141%; in the assay with K-562 leukemia, 93.9%; in the assay on MALME-3M melanoma, 119%; in the assay on MDA-MB-231 breast it was 107%; with SF-268 CNS, 111%; in the assay with SF-295 CNS, 122%. For the same compound, the growth in the assay with SF-539 CNS is 107%; in the assay with UACC-257 melanoma it was 120%; with M14 melanoma, 109%.

With `C[C@]12CC[C@@H]3c4ccc(Oc5nc(N6CC6)nc(N6CC6)n5)cc4CC[C@H]3[C@@H]1CCC2=O`, the growth in the assay with DU-145 prostate was 7.1% (active); with K-562 leukemia, 18%; in the assay on MALME-3M melanoma, 65.4%; with MDA-MB-231 breast it was 74.5%; in the assay on RXF 393 renal, -6.13% (active); in the assay on SF-268 CNS, 29.9%. For the same compound, the values for the growth with SF-539 CNS, in the assay on UACC-257 melanoma and in the assay on M14 melanoma were 21.6%, 65.5% and 44.7%, respectively.

`ClCCN(CCCl)Cc1ccc(Nc2ccnc3cc(Cl)ccc23)cc1`: the growth with DU-145 prostate was 18.6%; with K-562 leukemia, 35.6%; in the assay on MALME-3M melanoma it was 57.4%; in the assay on MDA-MB-231 breast, 56.3%; in the assay with RXF 393 renal, -59.1% (active); in the assay with SF-268 CNS, 25.3%. Moreover, the growth in the assay on SF-539 CNS was -20.2% (active); with UACC-257 melanoma, 56.2%; with M14 melanoma, 49.7%.

For the compound `CC12CC(=O)C3(SC#N)C(CCC4=CC(=O)CCC43C)C1CCC2=O` (centres undefined), the growth with DU-145 prostate was 46.2%; in the assay on K-562 leukemia, 89%; with MALME-3M melanoma, 50.2%; in the assay on MDA-MB-231 breast it was 100%; in the assay on RXF 393 renal, 56.5%; in the assay on SF-268 CNS, 101%. Further, the growth in the assay on UACC-257 melanoma was 75.9%; with M14 melanoma, 89%.

In the case of `Nc1nc([Se])c2ncn(C3OC(CO)C(O)C3O)c2n1` (centres undefined), the growth with DU-145 prostate was 39.9%; in the assay on K-562 leukemia it was 21.7%; in the assay on MALME-3M melanoma it was 69.3%; with MDA-MB-231 breast it was 22%; in the assay on SF-268 CNS, 87%; with SF-295 CNS it was 42.6%. Besides, the growth in the assay with SF-539 CNS was 81%; in the assay with UACC-257 melanoma it was 83.8%; in the assay with M14 melanoma, 40.6%.

`Cc1ccc(S(=O)(=O)F)cc1C(=O)O`: the growth in the assay with DU-145 prostate is 104%; in the assay with K-562 leukemia, 109%; in the assay on MALME-3M melanoma, 86.8%; in the assay with MDA-MB-231 breast, 107%; with SF-268 CNS, 101%; with SF-295 CNS, 95.1%. The growth is 94% in the assay on SF-539 CNS, 93.3% in the assay with UACC-257 melanoma and 110% in the assay on M14 melanoma.

With `CCOC(=O)C(Cc1ccc(N(CCCl)CCCl)cc1)NC(=O)C(CC(C)C)NC(C)=O` (centres undefined), the growth is 14.3% with DU-145 prostate; 12.6% in the assay on K-562 leukemia; -33% (active) in the assay on MALME-3M melanoma; 51.6% with MDA-MB-231 breast; -15.5% (active) in the assay on RXF 393 renal; 5.5% (active) with SF-268 CNS. Moreover, the growth was 13.2% in the assay on SF-539 CNS, 24.2% with UACC-257 melanoma and -4.57% (active) with M14 melanoma.

As for `CCC1(C)CC(CCNCc2ccccc2O)(c2ccc(C)cc2)CCO1` (centres undefined), the growth is 103% in the assay with DU-145 prostate; 101% with K-562 leukemia; 109% with MALME-3M melanoma; 106% in the assay with MDA-MB-231 breast; 111% in the assay on RXF 393 renal; 105% in the assay with SF-268 CNS. For the same compound, the figures for the growth in the assay on SF-539 CNS, in the assay with UACC-257 melanoma and in the assay on M14 melanoma were 99.1%, 107% and 104%, respectively.

In the case of `CC(=O)OCC1O[C@@H]([S-])C(OC(C)=O)[C@H](OC(C)=O)[C@@H]1OC(C)=O.[Au+].c1ccc(CN2[CH-]N(Cc3ccccc3)C(c3ccccc3)=C2c2ccccc2)cc1`, the growth with DU-145 prostate was 68.5%; with K-562 leukemia, 1.59% (active); in the assay with MALME-3M melanoma, -30.2% (active); with MDA-MB-231 breast, -29.4% (active); with RXF 393 renal, -52.3% (active); with SF-268 CNS, 33.4%. Further, the growth in the assay with SF-539 CNS was 70.7%; in the assay on UACC-257 melanoma, 65.5%; in the assay on M14 melanoma it was 48.5%.

In the case of `O=Cc1cn(Cc2ccc(Cl)cc2)c2ccccc12`, the growth in the assay on DU-145 prostate is 95.5%; with K-562 leukemia, 40.5%; in the assay with MALME-3M melanoma, 96.5%; in the assay with MDA-MB-231 breast, 96.1%; in the assay on SF-268 CNS, 89.6%; in the assay with SF-295 CNS, 46%. For the same compound, the growth in the assay with SF-539 CNS is 87.4%; in the assay with UACC-257 melanoma, 21.8%; in the assay on M14 melanoma, 83.8%.

In the case of `O=[As](O)(O)c1ccccc1[As](=O)(O)O`, the growth is 109% in the assay on DU-145 prostate; 107% in the assay with K-562 leukemia; 115% with MALME-3M melanoma; 103% in the assay with MDA-MB-231 breast; 120% in the assay on RXF 393 renal; 99.3% in the assay with SF-268 CNS. For the same compound, the growth in the assay with SF-539 CNS is 96.3%; in the assay on UACC-257 melanoma, 101%; with M14 melanoma, 116%.
